Most compounds without a hit are left out; they make up all but 5.6% or so of the library.
PHOSPHO1 block = PubChem AID 1565; Phosphoethanolamine/phosphocholine phosphatase (Homo sapiens), Q8TCT1; hit rate 1.1% among 290,000; recombinant PHOSPHO1, absorbance phosphatase assay; inhibition, % at 13.3 µM; in the data active = inhibition above about 60%
Target sequence (Q8TCT1 whole entry, looked up): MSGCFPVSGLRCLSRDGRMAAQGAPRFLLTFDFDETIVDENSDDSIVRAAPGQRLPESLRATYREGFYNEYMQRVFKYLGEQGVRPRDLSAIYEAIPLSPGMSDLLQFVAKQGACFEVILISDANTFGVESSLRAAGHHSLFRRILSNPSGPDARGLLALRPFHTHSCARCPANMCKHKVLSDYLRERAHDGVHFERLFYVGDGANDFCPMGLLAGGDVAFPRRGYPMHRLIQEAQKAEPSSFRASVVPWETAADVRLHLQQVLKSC
M18AAP inhibitor = PfM18AAP inhibitors, malaria aminopeptidase, primary screen, biochemical, QFRET, recombinant enzyme. M18 aspartyl aminopeptidase (Plasmodium falciparum 3D7). H-Glu-NHMec fluorogenic cleavage. inhibition, % at 7.35 µM. hit rate 1.2% among 290,000;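 active = inhibition above the campaign mean inhibition over all tested compounds plus 3 SD, cut at about 28% in these data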;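 note: 0% = plate median of test compound wells and 100% = 2 mM ZnCl2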
H9c2 protect = cardioprotection against H2O2-induced cell death, primary screen, uHTS, H9c2 cells, ATPLite luminescence; AID 588492, 2011; protection from H2O2 cell death, % at 20 µM; H9c2 cardiomyocytes, H2O2 injury protection, 2 h; hit rate 0.63% among 360,000;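 active = compounds giving at least 50% protection of heart cells from peroxide-induced death in the single-dose screen, raw or plate-pattern-corrected value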;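 note: 0% = DMSO wells with peroxide and 100% = DMSO wells without peroxide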
ALR H2O2 inh = inhibitors of human ALR sulfhydryl oxidase, primary screen, biochemical, H2O2 detection, HRP-luminol luminescence, single point. hit rate 3.8% among 290,000. FAD-linked sulfhydryl oxidase ALR (Homo sapiens), P55789. inhibition, % (concentration not given with the values). purified ALR, DTT oxidation;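 active = mean replicate inhibition above about 79%, with every replicate also reaching it, limit read from the data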
Target sequence (P55789 whole entry, looked up): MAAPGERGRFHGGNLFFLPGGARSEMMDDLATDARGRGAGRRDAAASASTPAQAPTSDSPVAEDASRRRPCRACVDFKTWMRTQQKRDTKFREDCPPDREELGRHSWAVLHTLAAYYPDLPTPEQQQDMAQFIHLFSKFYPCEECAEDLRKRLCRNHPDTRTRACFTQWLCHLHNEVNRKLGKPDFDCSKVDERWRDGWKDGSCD
PfG6PD inh = PfG6PD enzyme inhibitors, primary screen, biochemical, fluorescence intensity, uHTS. glucose-6-phosphate dehydrogenase-6-phosphogluconolactonase (Plasmodium falciparum 3D7). PfGluPho enzyme, NADPH resazurin-diaphorase fluorescence. inhibition, % at 20 µM. hit rate 0.78% among 350,000;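 active = inhibition reaching at least a set limit at 20 µM in the primary screen, cut at about 59% in these data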;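 note: 0% = DMSO wells with substrate and 100% = DMSO wells lacking glucose-6-phosphate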
PfGluPho conf = PfG6PD inhibitors, hit retest, confirmation, biochemical, fluorescence intensity, single concentration. shares compounds with PfG6PD inh. hit rate 34% among 2,400. AID 504753, 2011. recombinant PfGluPho, NADPH-diaphorase-resazurin fluorescence. inhibition, % at 20 µM;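 active = inhibition of at least 50% at 20 µM in any single replicate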;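 note: 0% = DMSO with substrate and 100% = DMSO lacking glucose-6-phosphate substrate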
Diaphorase 10uM = diaphorase inhibitors and chemical oxidizers, confirmation, counter-screen for P. falciparum G6PD inhibitor project, biochemical, fluorescence intensity, 10 µM NADPH; diaphorase-coupled resazurin reduction, NADPH 10 uM; hit rate 39% among 820; shares compounds with PfG6PD inh; inhibition, % at 20 µM;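 active = average inhibition reaching 50% or more with the compound at 20 µM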;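 note: resorufin red fluorescence formed as diaphorase reduces resazurin using NADPH; 0% = DMSO with enzyme and 100% = DMSO without enzyme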
Diaphorase 30uM = diaphorase inhibitors and chemical oxidizers, confirmation, counter-screen for P. falciparum G6PD inhibitor project, biochemical, fluorescence intensity, 30 µM NADPH; shares compounds with PfG6PD inh; Diaphorase/resazurin coupled assay, resorufin fluorescence; inhibition, % at 20 µM; hit rate 29% among 820;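 active = inhibition averaging 50% or more, tested at 20 µM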;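 note: 0% = DMSO with enzyme and 100% = DMSO wells lacking diaphorase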
The depositor's hits bear a star; . = no result given.

SMILES | PHOSPHO1 block | M18AAP inhibitor | H9c2 protect | ALR H2O2 inh | PfG6PD inh | PfGluPho conf | others
CCc1ccc(Nc2nnc(SCC(=O)Nc3sccc3C(N)=O)s2)cc1 | 15 | 6 | -6 | 3 | 67* | 7
NC(=O)C1CCN(C2=C(Cl)C(=O)c3ccccc3C2=O)CC1 | -16 | 7 | -13 | 30 | 74* | 43
C[C@H](N)c1nnc(SCc2c(Cl)cccc2Cl)o1 | 47 | -5 | 0 | -5 | -2 | .
CCc1c(C)sc(NC(=O)Cn2nc(C)c([N+](=O)[O-])c2C)c1C(N)=O | -7 | 4 | 5 | -5 | 69* | 29
COc1ccc(-c2cc3ccc(OCC(N)=O)cc3oc2=O)cc1OC | 30 | -17 | 0 | -11 | 6 | .
Cc1cc(=O)[nH]c(NNC(=O)c2ccc(Cl)cc2)n1 | . | . | 2 | . | -12 | .
CCOc1ccc(NC(=O)CCNS(=O)(=O)c2ccc3c(c2)CCC(=O)N3)cc1 | 12 | 1 | 4 | -2 | -7 | .
COc1ccc(OC(=O)COc2ccc(C)cc2)cc1 | 34 | 6 | 3 | 6 | 9 | .
COc1ccccc1OC(C)C(=O)Nc1ccc(S(=O)(=O)N2CCN(C)CC2)cc1 (stereo not given) | 40 | -2 | 0 | -1 | 7 | .
CNc1ccccc1 | . | . | 2 | -1 | -6 | .
O=C1NC(CCc2ccccc2)C(=O)N1CCOc1cccc(Br)c1 (stereo not given) | 9 | 0 | -6 | 2 | -9 | .
CCC(=O)OCOc1ccc(/C=C2/CCC(CN(C)C)C2=O)cc1 (stereo not given) | . | . | -23 | . | 84* | 56* | Diaphorase 10uM=-33;Diaphorase 30uM=-23
NNC(=O)c1cccc(COc2cccc(Br)c2)c1 | 42 | -1 | 4 | -5 | 10 | .
C[C@H](CO)N1C[C@H](C)[C@@H](CN(C)C(=O)CN2CCOCC2)Oc2cc(Br)ccc2S1(=O)=O | . | . | 11 | . | -1 | .
NC(=O)c1sc2nc(N3CCOCC3)c3c(c2c1N)CCCC3 | 47 | -34 | 7 | 6 | 66* | 12
c1ccc2c(c1)c1c(c3ccccc32)CN2CCCC2C1 (stereo not given) | . | . | 1 | . | 65* | -28
COc1ccc(CCCC(=O)N/N=C/c2ccccc2OC)cc1 | -25 | -10 | -1 | . | 98* | 67* | Diaphorase 10uM=70*;Diaphorase 30uM=57*
CCn1c(N)c(C(=O)NCCCOC)sc1=S | 50 | 15 | 2 | 99* | 65* | 13
Fc1ccc(-[n+]2nc(Nc3ccccc3)sc2-c2c3ccccc3cc3ccccc23)cc1 | -57 | 2 | -11 | -5 | 132* | 82* | Diaphorase 10uM=78*;Diaphorase 30uM=60*
Cc1ccc(NC(=O)C2C(=O)N(CCO)C3(C)CC2c2ccccc2O3)cc1 (stereo not given) | -14 | 2 | -5 | -1 | 65* | 33
O=[N+]([O-])c1cc2no[n+]([O-])c2cc1N1CCCCC1 | . | . | -14 | . | 129* | 111* | Diaphorase 10uM=80*;Diaphorase 30uM=58*
O=C(CSc1nnc(SCc2ccc(Cl)cc2)s1)N/N=C/c1c[nH]c2ccccc12 | -13 | 5 | -23 | 0 | 60* | 33
CN1CCc2c(sc3nc(SCC(N)=O)n(-c4ccccc4)c(=O)c23)C1 | -30 | 6 | 11 | -17 | 10 | .
O=C(N/N=C/c1c(F)cccc1Cl)C1CC1 | 29 | -5 | -1 | -4 | 0 | .
O=C1NC(Cc2ccccc2)c2nc3ccc(Cl)cc3c(=O)n2-c2ncccc21 (stereo not given) | . | . | 11 | . | 18 | .
SMILES | PHOSPHO1 block | M18AAP inhibitor | H9c2 protect | ALR H2O2 inh | PfG6PD inh | PfGluPho conf | others
COC(=O)c1cc(OC)c(OC)cc1N1C(=O)CC(C)(C)CC1=O | . | -9 | -9 | -5 | 6 | .
O=C(NC1CCCCC1)C(c1ccc(O)cc1)N(C(=O)c1cnccn1)c1cccc(F)c1 (stereo not given) | 7 | 6 | 10 | 1 | -6 | .
O=C(CSc1ccccc1)Nc1nnc(COc2ccc(Cl)cc2)s1 | 78* | 20 | -8 | 15 | 78* | 43
COc1cc(Cl)ccc1OC1(C)CCN(Cc2ccc3ccccc3c2)C1 (stereo not given) | . | . | -15 | . | . | .
CCOC(=O)c1[nH]cc(-c2ccccc2)c1N1CCOCC1 | 80* | 9 | 3 | 9 | 73* | 25
CC(=O)Cc1cc(O)c2ccccc2c1OC(=O)c1ccccc1 | 8 | 5 | -16 | -11 | 66* | 6
C=CCN(CC=C)Cc1cc(=O)oc2cc(C)cc(C)c12 | . | . | -1 | . | . | .
COc1ccc(C(=O)Nc2nnc(C(F)(F)F)s2)cc1 | -10 | 2 | -6 | 4 | 118* | 96* | Diaphorase 10uM=89*;Diaphorase 30uM=62*
CCCCNc1c(-c2cccc(-c3cc(C(C)=O)cs3)c2)nc2ccc(C)cn12 | . | . | 43 | . | 67* | 13
C=CC(=O)N1C/C(=C/c2ccc(Cl)cc2)C(=O)/C(=C\c2ccc(Cl)cc2)C1 | . | . | -16 | . | 76* | 26
COc1cccc(Nc2n[nH]c(=S)s2)c1 | 49 | 17 | -6 | 54 | 62* | 5
O=c1ccsn1Cc1ccccc1 | 28 | 33* | -36 | 98* | 94* | 75* | Diaphorase 10uM=-4;Diaphorase 30uM=-5
O=C(CSc1nc2cc(Cl)ccc2s1)c1cc2ccccc2o1 | 102* | 6 | -10 | 20 | 64* | 5
CCc1ccccc1S(=O)(=O)c1c(C)cc(C)nc1Cl | 26 | 3 | -1 | 0 | 24 | .
Cc1nn(CCC#N)c2nc(-c3ccccc3)cc(C(F)(F)F)c12 | 19 | -6 | -11 | -3 | 18 | .
O=C(O)CC1CC(O)CCC1=O (stereo not given) | . | . | 0 | . | . | .
CCCCCOc1ccc(/C=c2\sc3ncnn3c2=O)cc1 | -2 | . | . | . | . | .
COc1ccccc1NC(=O)Nc1sccc1-c1nc2ccccc2s1 | 20 | 3 | 5 | 7 | 78* | 22
CC(OC(=O)CCC(=O)c1ccc(Cl)s1)C(=O)NC1(C#N)CCCCC1 (stereo not given) | . | . | 1 | 1 | -14 | .
N=c1c2cn[nH]c2nc(SCC(=O)c2ccc(Br)cc2)n1-c1ccc(Br)cc1 | -14 | -1 | 4 | -4 | 4 | .
